# Assay results: the supplement of paper PMC9254222
# Over roughly 1,100 compounds, “Wnt reporter firefly/Renilla luciferase ratio relative to plate median” has its median near 1.1; the highest 2% begin near 1.6. Many of the other results were omitted from the sample, so the highest values are more common in it than they were.
# Tested on: HEK293T (UBE3A T485A transfected, BAR Wnt reporter)
# Test: Wnt reporter firefly/Renilla luciferase ratio relative to plate median (fold (linear ratio)); higher = more Wnt/beta-catenin reporter activation
# Details: 24 h
# How it was run: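 HEK293T cells were seeded at 4500 cells/well in white 384-well plates and grown in DMEM with 10% FBS at 37°C and 5% CO2. The cells were transfected using Fugene 6 with a BAR firefly luciferase Wnt reporter, TK-Renilla and an expression plasmid, and four hours later robots added the chemicals at 0.01–100 uM for 24 h before a Dual-Glo luciferase readout. Wnt activity was taken as the firefly/Renilla ratio and cell health as raw Renilla, each median-centred per plate. Values are averages of four biological replicates.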
Structure (SMILES),Wnt reporter firefly/Renilla luciferase ratio (concentration: 0.1 uM),Wnt reporter firefly/Renilla luciferase ratio (concentration: 1 uM),Wnt reporter firefly/Renilla luciferase ratio (concentration: 10 uM),Wnt reporter firefly/Renilla luciferase ratio (concentration: 100 uM),Wnt reporter firefly/Renilla luciferase ratio (concentration: 0.01 uM)
CCCCCCC(C=O)=Cc1ccccc1 [2-Benzylideneoctanal],0.942,0.906,0.822,0.757,
O=C(O)C1(C(=O)Nc2ccc(Cl)cc2Cl)CC1 [Cyclanilide],1.6,1.16,1.53,0.874,1.46
CC(=O)OC1CC(C)OC(C)O1 (stereo unspecified) [Dimethoxane],1.1,0.976,0.952,0.736,
CC(C)(c1ccc(O)cc1)c1ccc(O)cc1 [Bisphenol A],1.13,1.05,0.924,0.302,1.09
O=N[O-].[Na+] [Sodium nitrite],1.13,0.943,1.4,1.29,
CC1COc2c(N3CCN(C)CC3)c(F)cc3c(=O)c(C(=O)O)cn1c23 (stereo unspecified) [Levofloxacin],1.2,1.05,1.11,1.45,1.21
CC#C[C@]1(O)CC[C@H]2[C@@H]3CCC4=CC(=O)CCC4=C3[C@@H](c3ccc(N(C)C)cc3)C[C@@]21C [Mifepristone],0.957,0.893,0.624,0.0932,
CC(C)=CCC/C(C)=C/CO [Geraniol],1.1,1.26,1.15,1.75,
Cc1cn([C@H]2C[C@H](N=[N+]=[N-])[C@@H](CO)O2)c(=O)[nH]c1=O [3'-Azido-3'-deoxythymidine],1.15,1.04,1.15,1.07,
CO[C@H]1/C=C/O[C@@]2(C)Oc3c(C)c(O)c4c(O)c(c(/C=N/N5CCN(C)CC5)c(O)c4c3C2=O)NC(=O)/C(C)=C\C=C\[C@H](C)[C@H](O)[C@@H](C)[C@@H](O)[C@@H](C)[C@H](OC(C)=O)[C@@H]1C [Rifampicin],1.29,1.07,1.27,0.362,
O=C(N[C@@H](c1ccccc1)[C@@H]1CCCCN1)c1cccc(C(F)(F)F)c1Cl,0.912,1.24,0.921,,
